VHR inh abs – blocks human VHR1 dual specificity phosphatase | P51452 | recombinant VHR phosphatase, pNPP absorbance | inhibition, % at 13.3 µM | 0.52% of 290,000 active; in the data active = inhibition above about 50%
GDH-TPI counter-1 – GDH-TPI coupled enzyme inhibition counter-screen; inhibition, % at 4.8 µM; AID 588335; 1.2% of 360,000 active; GDH-TPI coupled enzyme counterscreen, NADH absorbance; in the data active = inhibition above about 30%;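 also: 0% = DMSO wells and 100% = wells lacking the enzyme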
Mtb FBA inh – Mtb fructose-bisphosphate aldolase inhibition. inhibition, % at 1 µM. P9WQA3. purified M. tuberculosis FBA, fluorescence read-out. 2.3% of 360,000 active;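 also: 0% = vehicle and 100% = reference inhibitor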
Target sequence (P9WQA3 whole entry, looked up): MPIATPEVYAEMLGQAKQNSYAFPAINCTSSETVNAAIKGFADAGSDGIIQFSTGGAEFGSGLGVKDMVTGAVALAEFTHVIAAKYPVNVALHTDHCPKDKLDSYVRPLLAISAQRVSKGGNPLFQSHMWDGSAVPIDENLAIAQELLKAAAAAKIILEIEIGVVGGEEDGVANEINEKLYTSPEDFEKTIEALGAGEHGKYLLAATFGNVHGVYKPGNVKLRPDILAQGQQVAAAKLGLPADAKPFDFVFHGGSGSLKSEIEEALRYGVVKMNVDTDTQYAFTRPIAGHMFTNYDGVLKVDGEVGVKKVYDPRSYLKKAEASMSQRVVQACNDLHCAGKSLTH
SARS 3CLpro inh – SARS-CoV 3CLpro protease inhibition; recombinant SARS-CoV 3CLpro, quenched FRET peptide cleavage; 0.14% of 290,000 active; inhibition, % at 6 µM; P0C6X7; in the data active = inhibition above about 12%
CCHF vOTU inh – blocks the CCHF virus ovarian tumor domain protease | CCHFV vOTU protease, Pep-AMC fluorescence | inhibition, % at 11.5 µM | 0.55% of 370,000 active | AID 651958; in the data active = inhibition above about 30%; also: 0% = vehicle wells with enzyme and 100% = no enzyme wells
RecA splice inh – blocks M. tuberculosis RecA intein splicing. cell-free RecA intein splicing, fluorescence. inhibition, % (no concentration beside the values). 0.75% of 290,000 active. AID 2221; in the data active = inhibition above about 30%;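 also: 0% = vehicle wells and 100% = reference inhibitor control wells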
Mtb FBA confirm – Mtb FBA inhibition, confirmed; shares compounds with Mtb FBA inh; purified M. tuberculosis FBA, fluorescence read-out; inhibition, % at 1 µM; 78% of 5,600 active; AID 651616;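 also: 0% = vehicle wells and 100% = reference inhibitor wells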
GDH-TPI counter-2 – GDH-TPI inhibition counter-screen for FBA inhibitors; shares compounds with Mtb FBA inh; GDH-TPI coupled enzyme counterscreen, fluorescence; inhibition, % at 1 µM; 81% of 5,600 active; AID 652141; in the data active = inhibition above about 10%
* = called active by the depositor; . = not tested or not shown; + = active, no number. This is a sample that favours compounds with a hit; in the whole collection about 4.7% have one here. Rule as the data show it, unless noted: active = inhibition above about 27%; inactive = the rest.

SMILES | VHR inh abs | GDH-TPI counter-1 | Mtb FBA inh | SARS 3CLpro inh | CCHF vOTU inh | RecA splice inh | Mtb FBA confirm | GDH-TPI counter-2
O=C(O)/C=C\c1cn(-c2ccccc2)nc1-c1cc2ccccc2o1 | -3 | 5 | 76* | 10 | -23 | 4 | 124* | 101*
COc1cc(CCC(=O)NCc2ccc(F)cc2)cc(OC)c1OC | 10 | 2 | 33* | 0 | 5 | -2 | 54* | 47*
CCCc1cc(=O)oc2cc(C)cc(OCC(=O)NCC(O)c3ccccc3)c12 (configuration not stated) | -10 | 10 | 61* | -1 | 4 | -1 | 161* | 151*
COc1ccc(CN2CCC(CO)(CCOc3ccccc3)CC2)c(OC)c1C | 20 | 7 | 4 | -5 | -1 | 2 | . | .
Cc1cccc(C(O)c2ncc(-c3ccc(F)cc3)[nH]2)c1C (configuration not stated) | . | 10 | -1 | . | -3 | . | . | .
CC(=O)Nc1ccc(NC(=O)C2(C)Cc3c(-c4ccc5c(c4)OCO5)ccnc3O2)cc1 (configuration not stated) | . | 0 | 52* | . | 6 | . | 6 | -6
O=C(NC(=S)Nc1ccccc1N1CCCCC1)c1ccccc1 | 18 | 8 | -1 | 3 | 4 | 15 | . | .
Cc1ccc(O)c(C=Nc2cc(C)ccc2O)c1 | 2 | -2 | 3 | 2 | . | -4 | . | .
COc1ccc(OC)c(/C=N/Nc2nc(C)cc(=O)[nH]2)c1 | -5 | 22 | 49* | 3 | -37 | -4 | 194* | 173*
O=C(NCc1ccccc1)C1Cc2c(-c3ccc4c(c3)OCO4)ccnc2O1 (configuration not stated) | . | 4 | 65* | . | -6 | . | + | +
CC(=O)c1ccc(NC(=O)CCOc2cc(C)ccc2C)cc1 | -3 | 0 | 0 | 1 | 4 | 0 | . | .
CCc1c(C)nc2ncnn2c1NCCc1ccc(OC)c(OC)c1 | 16 | -10 | 1 | -3 | -23 | 0 | . | .
CS(=O)(=O)Nc1ccc(-c2cnc3cccnn23)cc1 | . | 14 | 7 | . | 3 | . | . | .
COc1ccc(-n2c(COc3ccccc3)nnc2SCC(=O)Nc2ccc(OCc3ccccc3)cc2)cc1 | . | . | . | . | 15 | . | . | .
Cc1c(C(c2cccc(O)c2)c2c(C)n(C)n(-c3ccccc3)c2=O)c(=O)n(-c2ccccc2)n1C | 4 | 10 | -1 | 0 | -15 | -1 | . | .
COC(=O)N/N=C/c1cccs1 | 6 | -3 | 2 | 1 | -5 | 5 | . | .
CCC(C)n1c(/C=C/c2ccccc2)nc2ccccc21 (configuration not stated) | 8 | 17 | 33* | -3 | -22 | 0 | 53* | 32*
Cc1c(Cc2ccccc2)c(=O)oc2cc(OCC(=O)NC(Cc3ccc(Cl)cc3)C(=O)O)ccc12 (configuration not stated) | 20 | 13 | 92* | 9 | -15 | 6 | 170* | 151*
COc1cccc(/C=N/Nc2nc3ccccc3[nH]2)c1OC | 4 | 14 | -1 | 2 | 11 | 0 | . | .
CCOC(=O)/C(=C\c1c[nH]c2ccccc12)NC(C)=O | 13 | 29 | -3 | 5 | -2 | 0 | . | .
Cc1cccc(Cn2cc(COC(=O)NCCc3ccccc3)nn2)c1 | . | . | . | . | -4 | . | . | .
COc1ccc(CNC(=O)c2c(C)cc(=O)oc2C)cc1 | 1 | 9 | 0 | -1 | -3 | -4 | . | .
COc1ccc(-n2nc3ccc(N)cc3n2)cc1Cl | 8 | 24 | 64* | 5 | -62 | . | 50* | 44*
CCCSc1cc(NCCOC(C)=O)c([N+](=O)[O-])c2nonc12 | 17 | 8 | 0 | 0 | -5 | 8 | . | .
COc1ccc(C(=O)C2CCCN(C3CSCCSC3)C2)c(C)c1 (configuration not stated) | 1 | 2 | -1 | 10 | 5 | 2 | . | .
COCCNC(=O)/C(C#N)=C/c1c(N2CCN(c3cccc(Cl)c3)CC2)nc2c(C)cccn2c1=O | . | -1 | 69* | -5 | -84 | -41 | 165* | 124*

From PubChem
